Screen size: about 310,000 compounds; about 14,000 (4.5%) showed an effect of 50% or more. Effects have a minus sign here. This is one part of a sample in which strong results are shown more often than they occur.
biological target: human ether-à-go-go-related gene (hERG) potassium channel (human, UniProt Q12809); experiment: primary screen, population patch clamp on CHO cells stably expressing hERG; higher = less effect of the substance
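Note: peak tail current of the secondary pulse compared with the same well before compound.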

Sequence of human ether-à-go-go-related gene (hERG) potassium channel (Q12809 whole entry, looked up): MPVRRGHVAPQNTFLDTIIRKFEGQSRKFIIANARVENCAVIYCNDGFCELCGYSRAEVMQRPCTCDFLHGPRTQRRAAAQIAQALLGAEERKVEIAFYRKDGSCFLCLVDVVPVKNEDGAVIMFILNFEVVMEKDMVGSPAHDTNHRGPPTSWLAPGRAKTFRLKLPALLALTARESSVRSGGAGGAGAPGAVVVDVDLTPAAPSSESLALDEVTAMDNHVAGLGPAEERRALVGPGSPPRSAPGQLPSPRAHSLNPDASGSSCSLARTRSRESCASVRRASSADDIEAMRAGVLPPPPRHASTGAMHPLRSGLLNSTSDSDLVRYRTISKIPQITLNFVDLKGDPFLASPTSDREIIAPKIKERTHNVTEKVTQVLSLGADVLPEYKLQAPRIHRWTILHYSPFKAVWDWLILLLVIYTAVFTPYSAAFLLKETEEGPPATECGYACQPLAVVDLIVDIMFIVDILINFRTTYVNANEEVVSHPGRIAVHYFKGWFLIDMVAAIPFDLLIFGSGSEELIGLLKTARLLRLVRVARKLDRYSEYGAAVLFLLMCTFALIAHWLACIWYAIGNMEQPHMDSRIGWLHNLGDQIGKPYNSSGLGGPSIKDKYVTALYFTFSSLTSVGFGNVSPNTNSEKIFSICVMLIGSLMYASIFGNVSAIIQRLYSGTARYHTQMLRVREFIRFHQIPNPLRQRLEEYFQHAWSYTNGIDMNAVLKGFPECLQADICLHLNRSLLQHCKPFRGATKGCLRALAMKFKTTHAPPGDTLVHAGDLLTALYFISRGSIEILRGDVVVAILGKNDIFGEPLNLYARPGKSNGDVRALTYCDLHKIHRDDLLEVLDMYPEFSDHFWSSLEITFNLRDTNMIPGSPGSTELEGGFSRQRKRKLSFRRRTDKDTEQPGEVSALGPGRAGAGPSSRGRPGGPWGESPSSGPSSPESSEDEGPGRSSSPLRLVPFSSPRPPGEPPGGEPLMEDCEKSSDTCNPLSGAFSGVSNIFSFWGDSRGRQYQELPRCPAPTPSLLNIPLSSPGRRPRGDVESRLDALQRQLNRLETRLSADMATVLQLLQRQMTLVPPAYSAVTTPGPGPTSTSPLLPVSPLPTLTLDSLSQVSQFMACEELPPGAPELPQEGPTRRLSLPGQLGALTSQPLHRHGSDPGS

Structure (SMILES)	hERG current change (%, negative = inhibition) at 10uM
CC1CCN(C(=O)CN2C(=O)C(=O)N(C)C2=O)c2ccccc2S1 (centres unmarked)	5.74%
S=c1[nH]nc(-c2ccc(Br)cc2)n1-c1ccc(Br)cc1	12.2%
O=[N+]([O-])c1ccc(OCCn2cnc3ccccc32)cc1	-68.1%
COc1ccccc1C(CNC(=O)c1cccc(S(=O)(=O)Nc2ccc(C)cc2)c1)N1CCCC1 (centres unmarked)	-29.8%
Cc1cccc(OCC(=O)N(Cc2nnc(-c3ccccc3Cl)o2)C2CC2)c1	-54.2%
COc1cc(C(=O)NCc2cccnc2)ccc1OCC(=O)Nc1cccc(C(F)(F)F)c1	3.13%
CN(Cc1ccccc1)C(=O)c1[nH]cnc1C(=O)NCc1ccc(CNC(=O)OC(C)(C)C)cc1	-6.68%
COc1ccc(/C=C/C(=O)O)cc1S(=O)(=O)NCC1CCCO1 (centres unmarked)	14.1%
N=c1c(C(=O)NCCc2ccccc2)cc2c(=O)n3ccccc3nc2n1Cc1ccco1	-77.9%
COC(=O)c1ccccc1NC(=O)N1CCN(C/C=C/c2ccccc2)CC1	-45.1%
Cc1ccc(S(=O)(=O)N/N=C/c2ccc(OS(=O)(=O)c3ccc(C)c([N+](=O)[O-])c3)cc2)cc1	7.76%
CC1CCCCN1C(=O)Cc1ccc(Cl)cc1 (centres unmarked)	-11.1%
C/C(=N/NC(=O)c1ccncc1)c1ccc(NC(=O)c2ccccc2)cc1	7.92%
O=C(COC(=O)Cc1ccsc1)NCc1ccc(Cl)cc1	10.6%
O=C(NCC1OCCc2ccccc21)c1ccc(NC(=O)c2cccc(Br)c2)cc1 (centres unmarked)	2.42%
COc1cccc(CNCCc2ccc(F)cc2)c1.O=C(O)C(=O)O	-9.82%
COC(=O)Cn1c2ccc(C)cc2c2nc(C)sc21	-7.39%
Cc1cccc(CN2CCCC(C(=O)c3ccc4c(c3)OCO4)C2)n1 (centres unmarked)	-49.2%
Cc1nc2sccn2c(=O)c1S(=O)(=O)N1CCN(c2ccc(F)cc2)CC1	-70.2%
COc1ccc(C(=O)C(C)OC(=O)c2nc3nccc(C)n3n2)cc1 (centres unmarked)	2.98%
CCOC(=O)c1ccc(P(=O)(c2ccccc2)c2ccccc2)cc1	-18.2%
N#CCC(=O)NNc1c([N+](=O)[O-])cc(C(F)(F)F)cc1[N+](=O)[O-]	28.8%
O=C(Cc1ccccc1)NCc1ccc(-n2cccc2)cc1	29.3%

Structure (SMILES)	hERG current change (%, negative = inhibition) at 10uM
Cl.NCCOc1ccccc1OCCN	22.1%
COc1cccc(CN2CCNC(=O)C2CC(=O)NCCCn2ccnc2)c1 (centres unmarked)	37.2%
CCOc1ccc(C2=Nn3c(nnc3-c3ccccc3OC)SC2)cc1	-63.4%
O=C(Nc1ccc(S(=O)(=O)N2CCOCC2)cc1)c1ccco1	-20.3%
COCCNC(=O)c1cc2c(=O)n3cccc(C)c3nc2n1C	11.7%
CC(=O)N1c2ccc(S(=O)(=O)NCCC(=O)NCCc3cccc(C)c3)cc2CC1C (centres unmarked)	-4.31%
CCCOc1ccc(/C=c2\sc3ncnn3c2=O)cc1	6.61%
CCOC(=O)C(CC)Sc1nnc2cc(C)c3ccccc3n12 (centres unmarked)	-38%
OCC[n+]1c2ccccc2nc2ccc(N3CCOCC3)cc21.[O-][Cl+3]([O-])([O-])[O-]	3.86%
COc1cc(C(C)=O)ccc1OCC(O)CN1CCN(c2ccc(C)c(C)c2)CC1 (centres unmarked)	-39.6%
CCn1c(SCc2cccc(C)c2)nnc1-c1ccc(C)cc1	-63.7%
COc1ccc2oc(=O)c(-c3csc(Nc4cccc(O)c4)n3)cc2c1	25.8%
Cc1cc(C)c2c3c(oc2n1)C(=O)N(c1cccc(Cl)c1)CC(=O)N3	1.82%
O=C(CCNS(=O)(=O)c1cccc2nsnc12)NCCc1ccccc1	-4.18%
Cc1cc(=O)c(C(=O)O)nn1-c1ccccc1	5.86%
CN(c1ccc(C(=O)N2CCCCCC2)cc1)S(=O)(=O)c1ccc(Cl)cc1	-63%
CCN1CCN(c2nc(Nc3cccc(OC)c3)nc(N)c2[N+](=O)[O-])CC1	-73.3%
Cc1cc(C)c(C#N)c(N2CCN(C(=O)C3COc4ccccc4O3)CC2)n1 (centres unmarked)	-75.4%
Cc1c(NC(=O)c2cc3nc(-c4ccc(Br)cc4)cc(C(F)(F)F)n3n2)c(=O)n(-c2ccccc2)n1C	-33.9%
CC1CCN(C(=O)c2ccc(Br)c(S(=O)(=O)N3CCOCC3)c2)CC1	-3.74%
COc1cc(C(C)=O)ccc1OCC(=O)Nc1ccc2nc(C)sc2c1	13.4%
CCN(CC)CCCn1c2c(c(SCC(=O)Nc3ccc(OC(F)(F)F)cc3)nc1=O)CCC2	-67.7%
CC(C)c1ccc(NC(=O)[C@H](NC(=O)[C@@H]2Cc3ccccc3CN2)c2ccccc2)cc1	-6.39%

Structure (SMILES)	hERG current change (%, negative = inhibition) at 10uM
CCC(=O)c1ccc(N2CCN(C(=O)c3ccc(F)cc3)CC2)c(F)c1	-60%
COC(=O)c1ccccc1NC(=O)c1cccs1	1.38%
CC1CCN(Cc2c(C(=O)N/N=C/c3ccc(C(C)C)cc3)nnn2-c2nonc2N)CC1	20.2%
O=C(Nc1ccccc1Cl)OC1CN2CCC1CC2 (centres unmarked)	-32.9%
CSC1=NSC2=NC(=O)/C(=C\c3ccc(OC(=O)c4ccco4)cc3)C(=N)N12	9.54%
CN(C)C(CNC(=O)c1cccs1)c1cccnc1 (centres unmarked)	18.7%
CN1CCN(CCNC(=O)Nc2ccccc2C(F)(F)F)CC1	3.26%
Clc1ccc2nc(C3CCN(Cc4ccccc4)CC3)[nH]c2c1	-73.4%
CC1CCN(C(=O)c2[nH]cnc2C(=O)N2CCN(C(=O)OC(C)(C)C)CC2)CC1	19%
N=c1n(CC(=O)c2ccc(Br)cc2)c2ccccc2n1Cc1ccccc1.[Br-]	-9.25%
CCN(CC(=O)Nc1ccccc1-c1ccccc1)Cc1nc2ccccc2c(=O)[nH]1	-23.4%
COc1ccc(N(C(C)C(=O)N/N=C/c2ccc(OC)c(OC)c2)S(C)(=O)=O)cc1 (centres unmarked)	5.24%
COC(=O)CN(c1ccccc1)S(=O)(=O)c1ccccc1	4.04%
CCOC(=O)C1CCCCN1Cc1cccc(C(F)(F)F)c1 (centres unmarked)	6.43%
Cc1cc(Br)ccc1OCCCCN1CCC(C)CC1.O=C(O)C(=O)O	-67.9%
[N-]=[N+]=NC[C@H](Cc1ccccc1)N1CCN(Cc2ccccc2)CCC1=O	3.9%
CCS(=O)(=O)Nc1ccc(-c2cc(-c3ccccc3)c3cc(C)ccc3n2)cc1	0.812%
Cc1ccc(-n2c(/C=C/c3ccc4c(c3)OCO4)nc3ccccc3c2=O)cc1	-50.4%
CCOc1ccc(-c2nc(C)c(C(C)=O)n2O)cc1	-0.685%
CCCCn1c(=O)c(F)cn(Cc2ccc(OC)c([N+](=O)[O-])c2)c1=O	-25.2%
CN1CCN(c2nnc(-c3ccc(Cl)cc3)c3ccccc23)CC1	-45.7%
COc1ccc(C)c2sc(N(CCCN(C)C)C(=O)c3ccc(S(=O)(=O)N(C)C)cc3)nc12.Cl	-61.5%
CCOC(=O)c1[nH]c2ccc(Br)cc2c1NC(=O)CNC	-7.67%

Structure (SMILES)	hERG current change (%, negative = inhibition) at 10uM
CCOC(=O)c1c(NC(=S)Nc2ccc(OC)cc2)sc2c1CCC2	14%
Cc1ccc(CNc2nc(C)c(C(=O)N(C)C)s2)cc1	4.98%
CCc1ccc2c(c1)c(N=NC1=NC(=O)CS1)c(O)n2C	0.556%
O=C(CSCc1cccc(CSCC(=O)Nc2ccc3ccccc3c2)n1)Nc1ccc2ccccc2c1	9.54%
COc1ccc(CCN(C)C(=O)CSc2nnc(-c3ccco3)o2)cc1OC	-21.3%
CC(C)Cn1c(N)c(C(=O)COC(=O)[C@@H]2CCCN2C(=O)c2cccs2)c(=O)n(C)c1=O	-8.74%
Cn1nc(OCCOc2ccccc2)ccc1=O	-4.45%
CCN(CC)C(=O)CN1CCC(c2nc3cc(C)c(C)cc3[nH]2)CC1	-15.7%
Cc1cc(NC(=O)c2ccccc2)sc1C	5.55%
CCOC(=O)c1cccc(NC(=O)c2cc(C)nn2-c2ccccc2)c1	-50.5%
O=C(Cn1c(=O)n(CC2CCCO2)c(=O)c2ccccc21)c1ccc(Cl)c(Cl)c1 (centres unmarked)	-16.4%
O=C(NC1CCCN(Cc2ccccc2F)C1)c1cccc(N2CCCC2=O)c1 (centres unmarked)	4.16%
COc1cccc(/C=N/NC(=O)CCNc2n[nH]c(=O)[nH]c2=O)c1OC	15.9%
O=C(NCCNC(=O)c1ccccn1)c1cccc(F)c1	23.7%
Cn1c(SCc2ccc(Br)cc2)nc2c(c1=O)SCC2	-18.6%
CCc1nn(C(C)C(=O)N2CC(C)CC(C)C2)c(=O)c2cc3occc3n12 (centres unmarked)	-7.58%
CCOc1nc(NCCN2CCOCC2)nc(NC(C)C)n1	-9.84%
Cc1ccc(N(CC(O)CN2CCCCC2)S(=O)(=O)c2ccccc2)cc1 (centres unmarked)	-68%
O=C(Nc1ccn(-c2ccccc2)n1)c1ccccc1Br	-66%
Cc1ccc(Cl)c(OCCN2CCCC(C)C2)c1.O=C(O)C(=O)O (centres unmarked)	-41.8%
